The list is not random: actives were taken first. Their share in the collection is about 1.6%.
KCNQ2 pot: potentiators of rat KCNQ2 potassium channel. B-score at 10 µM. AID 2239, 2010. CHO-K1 KCNQ2, FluxOR thallium flux fluorescence; active compounds read high. 0.54% of 310,000 active;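 active = fluorescence ratio B-score at least 3 SD of library B-scores, with initial fluorescence B-score within 3 of them, cut at about 5.3 in these data; same plate scores as AID 2156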;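 also: B-score of peak minus minimum over baseline fluorescence ratio after K+ and Tl+ stimulus; positive B-score means potentiation of KCNQ2 with more thallium influx and brighter signal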
Target sequence (O88943 whole entry, looked up): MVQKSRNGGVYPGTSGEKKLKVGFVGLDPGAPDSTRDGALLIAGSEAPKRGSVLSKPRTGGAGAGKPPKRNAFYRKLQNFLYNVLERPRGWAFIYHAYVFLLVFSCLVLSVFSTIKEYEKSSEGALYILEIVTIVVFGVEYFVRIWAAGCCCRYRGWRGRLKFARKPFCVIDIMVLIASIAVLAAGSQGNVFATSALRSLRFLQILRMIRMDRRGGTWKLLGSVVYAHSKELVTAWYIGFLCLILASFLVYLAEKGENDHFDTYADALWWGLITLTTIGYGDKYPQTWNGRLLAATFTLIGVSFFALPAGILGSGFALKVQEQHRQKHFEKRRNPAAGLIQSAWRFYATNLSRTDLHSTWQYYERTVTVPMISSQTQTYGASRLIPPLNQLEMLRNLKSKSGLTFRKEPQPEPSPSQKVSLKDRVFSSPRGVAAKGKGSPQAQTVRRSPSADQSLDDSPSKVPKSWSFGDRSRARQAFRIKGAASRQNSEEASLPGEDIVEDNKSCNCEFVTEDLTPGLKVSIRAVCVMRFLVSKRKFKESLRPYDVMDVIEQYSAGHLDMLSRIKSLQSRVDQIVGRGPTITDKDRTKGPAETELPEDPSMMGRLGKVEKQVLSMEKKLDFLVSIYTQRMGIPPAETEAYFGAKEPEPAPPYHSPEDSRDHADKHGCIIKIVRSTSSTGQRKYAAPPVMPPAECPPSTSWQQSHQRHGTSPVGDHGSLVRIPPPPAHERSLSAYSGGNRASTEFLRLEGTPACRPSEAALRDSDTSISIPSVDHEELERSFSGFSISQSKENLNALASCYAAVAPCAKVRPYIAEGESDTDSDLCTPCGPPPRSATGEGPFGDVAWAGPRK
KCNQ2 block: rat KCNQ2 potassium channel inhibitors, primary screen, cell-based, CHO-K1, FluxOR thallium flux, B-score; Potassium voltage-gated channel subfamily KQT member 2 (Rattus norvegicus), O88943; 20 min; active compounds read low; B-score at 10 µM; 1.1% of 310,000 active; AID 2156, 2009;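 active = fluorescence ratio B-score at most minus 3 library SDs, with starting brightness B-score within 2 library SDs, cut at about -5.5 in these data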
* hit, by the source's call; i = inactive; . = no result given.

SMILES	KCNQ2 pot	KCNQ2 block
CC(C)NC(=O)C(c1ccc(F)cc1)N(Cc1ccco1)C(=O)CCC(=O)Nc1ccccn1 (stereo not given)	0.52	i
COc1ccc(CCNC(=O)CSc2cccc3cccnc23)cc1OC	-6.3	-6.3*
C[C@H](NC(=O)N1CCC(Cc2ccccc2)CC1)C(=O)O	.	i
COc1ccc(/C=N/NC(=O)c2cc3c(ccc4ccccc43)o2)c(OC)c1	-6.3	-6.3*
C=CCN(c1cccc(C(F)(F)F)c1)S(=O)(=O)c1cccc(C(=O)OCC(=O)Nc2ccccc2)c1	7.5*	i
Cc1ccccc1NC(=O)C(C)n1c2ccccc2c2nc(=O)cc(C)n21 (stereo not given)	.	i
O=C(CC1CCCC1)N1CCCC(Nc2ccc(F)cc2)C1 (stereo not given)	1.5	i
Cc1c(C(=O)N2CCOCC2)c(S(=O)(=O)Nc2ccccc2)c(C)n1C	.	i
Cc1cc(C)cc(NC(=O)C2(c3ccccc3)CC2(Cl)Cl)c1 (stereo not given)	-6.3	-6.3*
COC(=O)c1c(-c2ccccc2)csc1NC(=O)CSc1ncnc2sc(C)c(C)c12	-5.6	-5.6*
COc1ccc(OC)c(S(=O)(=O)N2CCC(C(=O)NC3CCCCCC3)CC2)c1	.	i
CCCC(C)c1nnc(NC(=O)COc2ccc3c(c2)OCO3)s1 (stereo not given)	0.99	i
COc1cccc(CN(C)C(=O)c2cc(COc3ccc4ncccc4c3)on2)c1	-7.5	-7.5*
CC(Sc1nnc(Nc2ccccc2)s1)C(=O)NC1CCCc2ccccc21 (stereo not given)	.	i
COc1cc2c(cc1OC)CN(C(=O)C1CCCN1S(=O)(=O)c1ccc(C)cc1)CC2 (stereo not given)	.	i
c1ccc(SCCCCNC2CCCC2)cc1	1.2	i
O=C(NNc1ccc([N+](=O)[O-])cc1)C1CC1c1ccccc1 (stereo not given)	6.3*	i
CC(C)C(NC(=O)c1ccccc1)C(=O)N1CCCCCC1 (stereo not given)	.	i
CC1CCCCN1S(=O)(=O)c1ccc2[nH]c(=O)cc(C(=O)NCCCN3CCCCCC3)c2c1 (stereo not given)	.	i
CC(C)(Oc1ccc(Br)cc1Cl)C(=O)Nc1ccon1	0.81	i
CC(=O)c1sc(NC(=O)C2CSC3(C)CCC(=O)N23)nc1-c1ccccc1 (stereo not given)	.	i
Cc1onc(-c2ccccc2)c1C(=O)N/N=C/c1cn(C)c2ccccc12	-6.4	-6.4*
Cc1ccc(S(=O)(=O)Nc2cccc3ncccc23)s1	6*	i
COc1ccccc1C(CC(=O)Nc1ccc(Cl)cc1)c1ccc(OC(C)C)cc1 (stereo not given)	.	i
C=C(C)c1cccc(C(C)(C)NC(=O)NC2CCN(Cc3ccccc3)CC2)c1	2.3	i
SMILES	KCNQ2 pot	KCNQ2 block
Cc1ccc(Nc2nc(-c3ccc(C)cc3)c(CC(=O)O)s2)cc1	1.7	i
CC1Sc2ccc(S(=O)(=O)CCC(=O)NC(C)c3ccccc3)cc2NC1=O (stereo not given)	0.48	i
CCOC(=O)N1CCC(NC(=O)CSCc2cnn(-c3ccccc3)c2-n2cccc2)CC1	0.04	i
CCCNC(=S)Nc1ccc(Br)cc1	2.3	i
CN(C)S(=O)(=O)c1cccc(C(=O)Nc2ccccc2N2CCCCC2)c1	.	i
CCS(=O)(=O)N1CCCC(C(=O)NCc2cccc(OC)c2)C1 (stereo not given)	0.58	i
COc1ccc2cc(C(=O)N3CCN(c4cccc(C)c4C)CC3)[nH]c2c1	-6.2	-6.2*
COc1ccc(CN(C(=O)CSc2nnc(-c3ccccc3C)o2)c2ccc(F)cc2)cc1	-6.4	-6.4*
CC(NCC(O)COCCC12CC3CC(CC(C3)C1)C2)c1ccccc1 (stereo not given)	-7.7	-7.7*
Clc1ncnc2scc(-c3ccccc3)c12	1.3	i
COc1ccc(C(=O)N(CCc2ccccc2)Cc2ccccc2)c(OC)n1	-7.7	-7.7*
CN(Cc1ccccc1)C(=O)CCn1c(=O)oc2ccccc21	1	i
CC1=CC(C)(C)n2c(O)c(N=NC(N)=S)c3c(C)ccc1c32	0.15	i
OC1(c2ccc(Cl)cc2)CN(c2ccccc2)C2=[N+]1CCS2 (stereo not given)	-7.2	-7.2*
O=C(N/N=C/c1ccccn1)c1sc2ccccc2c1Cl	14*	i
CC(C)(C)n1nnnc1C(c1ccc(C(F)(F)F)cc1)N(Cc1ccc(F)cc1)Cc1ccco1 (stereo not given)	-6.5	-6.5*
C=CCn1c(=O)c(C(=O)Nc2ccccc2C)c(O)c2ccccc21	-6.1	-6.1*
CC1CCN(CC(O)CN2c3ccccc3Sc3ccccc32)CC1 (stereo not given)	.	i
COc1ccccc1S(=O)(=O)Cc1ccc(C(=O)N2CCN(c3ccc(C)cc3)C(C)C2)o1 (stereo not given)	-6.6	-6.6*
COCCn1c(-c2ccc(OC)cc2)cnc1N	.	i
COc1ccc(-n2nc(C(=O)NCC(=O)N3CCN(c4ccccn4)CC3)c3ccccc3c2=O)cc1	-8.2	-8.2*
COc1ccc(-c2noc(CCCOc3ccc(Cl)cc3Cl)n2)cc1	.	i
CCc1ccc(C(=O)NNC(=O)c2cccc(N3C(=O)CCC3=O)c2)cc1	1.1	i
Cc1cc(NC(=O)CCC(=O)N(CC(=O)NCC2CCCO2)c2ccc(C)c(C)c2)no1 (stereo not given)	0.36	i
COc1ccc(Cn2ccnc2SCC(=O)Nc2ccccc2F)cc1	.	i
SMILES	KCNQ2 pot	KCNQ2 block
Cc1ccc(-n2nnnc2SCC(=O)N2CCCCC2)cc1	.	i
O=C(NCC1CCCO1)C(=O)N/N=C/c1c(F)cccc1Cl (stereo not given)	.	i
CCc1ccc(Sc2cc(C(=O)NCCN3CCOCC3)c3ccccc3n2)cc1	-5.7	-5.7*
O=C(CCC(=O)Nc1ccccc1)NNS(=O)(=O)c1ccccc1[N+](=O)[O-]	.	i
Cc1ccccc1COn1nnc2ccc(S(=O)(=O)N3CCOCC3)cc21	-6.7	-6.7*
CCN(CC(=O)N1CCOCC1)S(=O)(=O)c1ccccc1	1.4	i
Cc1ccc(CNCC(O)(c2ccccc2)c2ccc(F)cc2)cc1 (stereo not given)	.	i
COc1ccccc1CN1C[C@@H]2C[C@@H](c3[nH]c4c(C)cccc4c3C)N3CCC[C@@]23C1=O	0.21	i
CCN1CCN(c2c(/C=C3\SC(=S)N(Cc4ccco4)C3=O)c(C)c(C#N)c(=O)n2C)CC1	-7.7	-7.7*
CCCCCCCCCCn1c2c(c(=N)c3c1CCC3)CCC2	32*	i
CNS(=O)(=O)c1ccc(NC(=O)c2cc(-c3ccncc3)nc3ccc(Cl)cc23)cc1	.	i
COc1ccccc1CN1C(=NC(=O)CCC2CCCC2)SC2CS(=O)(=O)CC21 (stereo not given)	.	i
Cc1ccccc1Nc1nc(N)c2ccccc2n1	0.58	i
CCOC(=O)c1c(C)[nH]c(C)c1C(=O)COC(=O)c1nc2nccc(C)n2n1	.	i
Oc1oc(-c2cccc3ccccc23)nc1/C=N/c1nccs1	9.4*	i
CC(C)CNC(=O)c1cccc(NC(=O)c2ccc3c(c2)C(=O)N(C)C3=O)c1	.	i
COc1ccc2nc(SC(C(=O)c3ccccc3)c3ccccc3)nc(C)c2c1 (stereo not given)	-5.6	-5.6*
CC(C)CC(NC(=O)OC(C)(C)C)C(=O)O (stereo not given)	.	i
